# Activity calls are given as the source filed them. The calls were made as follows: active = hit-call score of the fitted dose curve at least 0.9, where 1 is the maximum; inactive = score below 0.9.
# Read-out: Glutathione S-Transferase (GSTA2), GSTA2 (gene 2939)
# Assay: LTEA_HepaRG_GSTA2: Life Technologies and Expression Analysis (LTEA) Assay for Glutathione S-Transferase (GSTA2) using HepaRG (AID 2283497)
# Settings: mRNA level, 48 h; actives raise or lower the signal
# Procedure: LTEA_HepaRG is a cell based, multiplexed-readout assay that uses HepaRG, a human liver cell line, with measurements taken at 48 hours after chemical dosing on a 96-well plate.LTEA_HepaRG_GSTA2 is one of 102 assay component(s) measured in the LTEA HepaRG cell culture assay. It is a marker of Oxidative Stress.Data from the assay component LTEA_HepaRG_GSTA2 was analyzed into 1 endpoint. This assay endpoint, LTEA_HepaRG_GSTA2, was analyzed with bidirectional fitting relative to DMSO as the negative control and baseline of activity. Using a type of inducible reporter, measures of mRNA induction for gain or loss-of-signal activity can be used to understand regulation of transcription factor activity. To generalize the intended target to other relatable targets, this assay endpoint is annotated to the transferase intended target family, where the subfamily is alkyl and aryl transferase.
# A total of 1060 chemcials from the ToxCast library were tested in eight-point concentration-response experiments. Cell culture and cytotoxicity assays were conducted at Thermo Fisher Scientific's Custom Services facility (Madison, WI). A single lot of human HepaRG cells (Thermo Fisher Scientific, Frederick, MD) was used for the cell culture experiments. 96-well format collagen type I coated plates of human HepaRG cells were prepared using established methods. Briefly, cryopreserved HepaRG cells were thawed, plated at a density of approximately 100,000 cells/well in HepaRG Thaw, Plate, and General Purpose media (HPRG770, Thermo Fisher Scientific), and incubated for 48 hours. 0.5% DMSO was selected as vehicle control to balance the requisite need of DMSO in HepaRG cultures to maintain differentiation (for example, baseline metabolism, proportions of hepatocytes vs. cholangiocytes), while enabling further hepatic receptor pathway activation (for example, PXR and CAR) in response to chemical exposure. 48 hours after plating, the culture medium was replaced with HepaRG Serum-Free Incudtion Media. Cells were exposed to each test chemical in duplicate and maintained in CO2 incubators for another 48 hours. Chemical plates were thawed to room temperature and 200x concentrations of treatment groups were prepared. 8-point conentration-reponse curves were made with the highest exposure at 100 uM, followed by half-log dilutions, all in 0.5% DMSO. Each test plate contained variouse controls, induction positive controls (1mM phenobarbital), cytotoxicity positive controls ([…] aflatoxin B1), vehicle controls (0.5% DMSO), and total lysis controls (0.5% DMSO). Cell morphology images were taken using an Essen IncuCyte FLR automated microscope, with six 96-well plates imaged in about 24 minutes. Images were captured and exported and JPEG files. Spent culture media was transfered to black-well plates for the LDH assay, and remaining media was sorted at -80 C for later use. Cells were treated with RLT buffer and frozen until shipped for gene expression analysis. Total RNA was isolated from the cell suspension in 75 uL of Buffer RLT (Qiagen, Germantown, MD 20874) by Quintiles/Expression Analysis (Durham, NC) using a custom isolation procedure. Total RNA from each plate well was transferred to a preamplification plate. Fluidigm's 96.96 Dynamic ArrayTM (Fluidigm, Amsterdam, the Netherlands) technology was used for gene expression analyses by quantitative reverse transcription polymerase chain reaction (qRT-PCR, performed by Quintiles/Expression Analysis, Durham, NC)89. Standard TaqManTM Assays (Applied Biosystems/ThermoFisher Scientific, Foster City, CA) were used to assess the expression of 93 genes selected based on their selectivity and sensitivity to important hepatic receptors known to be modulated by environmental chemicals; importance in human hepatocyte functionality; and hepatotoxicity. […]
SMILES,outcome,AC50
Cc1c(C(=O)O)c(O)cc2c1C(=O)c1c(O)c([C@@H]3O[C@H](CO)[C@@H](O)[C@H](O)[C@H]3O)c(O)c(O)c1C2=O,inactive,
CCCCCCC(=O)OCC,inactive,
Nc1ccccc1N,,74.9 µM (active)
O=c1[nH]cc(F)c(=O)[nH]1,,78 µM (active)
Cc1cccc([N+](=O)[O-])c1C,inactive,
COc1cc(-c2nc(NC(=O)c3cc4cc(C)cc(C)c4n3CC(=O)O)sc2CCC2CCCCC2)c(OC)cc1Cl,,7.06 µM (active)
COC(=O)c1ccc(O)cc1,inactive,
Cc1ccccc1Cl,inactive,
CC1(C)NC(=O)NC1=O,inactive,
CCCCc1ccc2c(n1)[C@@H](c1ccc(OC)cc1C[C@H](C)C(=O)O)[C@H](C(=O)O)[C@H]2c1ccc2c(c1)OCO2,inactive,
O=[N+]([O-])C(CO)(CO)CO,inactive,
O=C(O)CCCCC(=O)O,inactive,
Cc1ccc(C(C)C)c(O)c1,inactive,
CCCCC(CC)COC(=O)CC(C(=O)OCC(CC)CCCC)S(=O)(=O)O (stereo not given),,82.2 µM (active)
CCCCCCCCCCO,inactive,
CNCc1cc(F)ccc1Oc1ccc(Cl)c(Cl)c1,,92.7 µM (active)
CNC(=O)[C@H]1O[C@@H](n2cnc3c(NCc4cc(Cl)ccc4OCc4cc(C)no4)ncnc32)[C@H](O)[C@@H]1N,inactive,
Nc1ccc2c(c1)C(=O)c1ccccc1C2=O,,10.2 µM (active)
Cc1ccc2ncccc2c1,inactive,
Cc1ccc(C)c(O)c1C,inactive,

SMILES,outcome,AC50
C[Si]1(C)O[Si](C)(C)O[Si](C)(C)O[Si](C)(C)O1,inactive,
Cc1nc(-c2ccc3c(c2)CCN(CCC2CCC(NC(=O)/C=C/c4ccc(F)cc4)CC2)CC3)no1 (stereo not given),inactive,
C1CCC(SSC2CCCCC2)CC1,inactive,
c1cc(-c2ccncc2)ccn1,inactive,
Cc1cc(=O)[nH]c(=S)[nH]1,inactive,
CC=Cc1ccc(O)c(OC)c1,inactive,
CCCCN(CCCC)CCCC,inactive,
NC(=O)Cn1c(=O)cc(CCN2CCN(c3nccc4sccc34)CC2)c2ccc(F)cc21,,50 µM (active)
O=C(N[C@@H](Cc1ccccc1)[C@@H](O)C(=O)N1C[C@@H](O)[C@@H](O)C1)c1cc2cc(Cl)ccc2[nH]1,,81.7 µM (active)
CCCCCCCCCCCCCCCC,inactive,
COc1cc(S(=O)(=O)O)c(C)cc1N=Nc1c(O)ccc2cc(S(=O)(=O)O)ccc12,inactive,
COc1ccc(C)cc1N,inactive,
CCCCCCOCCO,inactive,
C[C@]12C=CC(=O)C=C1CC[C@@H]1[C@@H]2C(=O)C[C@@]2(C)[C@H]1CC[C@]2(O)C(=O)CO,inactive,
COc1ccc2c(c1)c(CC(=O)O)c(C)n2C(=O)c1ccc(Cl)cc1,inactive,
CC(=O)OCCOCCOCCOC(C)=O,inactive,
CC(C)(C)c1cc(O)c(C(C)(C)C)cc1O,,77.8 µM (active)
Oc1ccc2c(c1)OC[C@@H](N1CCC(O)(c3ccc(F)cc3)CC1)[C@H]2O,inactive,
FC(F)(F)C(F)(F)C(F)(F)C(F)(F)C(F)(F)C(F)(F)CCI,inactive,
COCCOC[C@H](CC1(C(=O)NC2CCC(C(=O)O)CC2)CCCC1)C(=O)Oc1ccc2c(c1)CCC2 (stereo not given in full),inactive,

# — PubChem BioAssay (EPA / NIEHS)
